Laboratory results from PubChem BioAssay AID1001 (Sanford-Burnham Center for Chemical Genomics, 2008).
The campaign covered roughly 200,000 compounds. About 50 (0.03%) were called active. The sample as a whole holds a higher share of actives than the screen did. Potency and affinity values are given separately. Unmarked numbers belong to inactive results. The rule behind the calls is not given here.

These molecules were tested against Alkaline phosphatase, tissue-nonspecific isozyme (Homo sapiens) (UniProt P05186) (assay: stimulation of alkaline phosphatase TNAP activity – biochemical, luminescent, no phosphate acceptor, uHTS, primary screen (AID 1001)). Details: purified TNAP, luminescent activation assay, at 20 µM, stronger effect = higher value.
Chain of Alkaline phosphatase, tissue-nonspecific isozyme (Homo sapiens) (P05186 whole entry, looked up): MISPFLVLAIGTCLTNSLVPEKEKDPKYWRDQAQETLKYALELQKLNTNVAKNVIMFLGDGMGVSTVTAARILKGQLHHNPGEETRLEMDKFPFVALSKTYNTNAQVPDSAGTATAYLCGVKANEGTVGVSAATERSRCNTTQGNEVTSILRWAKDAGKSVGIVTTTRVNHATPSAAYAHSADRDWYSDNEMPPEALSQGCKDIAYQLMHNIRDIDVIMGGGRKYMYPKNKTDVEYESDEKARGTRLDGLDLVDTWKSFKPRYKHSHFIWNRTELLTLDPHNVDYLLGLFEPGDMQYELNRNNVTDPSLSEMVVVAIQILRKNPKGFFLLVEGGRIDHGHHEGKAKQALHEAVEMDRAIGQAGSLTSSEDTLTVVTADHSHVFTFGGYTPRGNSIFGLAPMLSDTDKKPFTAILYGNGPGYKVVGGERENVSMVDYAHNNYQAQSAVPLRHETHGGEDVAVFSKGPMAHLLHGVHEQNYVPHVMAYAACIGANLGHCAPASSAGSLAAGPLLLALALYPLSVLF
`CCOC(=O)CNC(=O)C(CO)NC(=O)OCc1ccccc1` (stereo not given) was tested, and the activation fold was 1.1.
In the case of `COC(=O)Cn1c(CN2CCC(Cc3ccccc3)CC2)nc2c1c(=O)n(C)c(=O)n2C`, the activation fold was 1.1.
For `CN(C)CCNc1ccc(-c2nn(C)c(=O)c3ccccc23)cc1[N+](=O)[O-]`, the activation fold was 1.
With `Cc1nn(C)cc1/C=C/C(=O)c1ccccc1` the activation fold was 1.1.
Work on `O=C1c2ccc(Br)cc2C(=O)N1c1ccc(Cc2ccncc2)cc1` yielded an activation fold of 1.1.
For `CCC(C)NC(=O)CSC1=Nc2ccccc2C2=NC(c3ccccc3)C(=O)N12` (stereo not given), the activation fold was 1.
`Cn1c(NCCCO)nc2c(c1=O)C1(CCCCC1)Cc1ccccc1-2` gave an activation fold of 1.
Work on `C=CCN(CC=C)C(=O)C1CCC(C(=O)N(CC=C)CC=C)CC1` (stereo not given) yielded an activation fold of 1.
`CCCCC(=O)Nc1ccc(C(=O)OC2CCCCC2)cc1` was tested, and the activation fold was 1.
`CCSC1=C(C#N)C2(CCCC2)C(C#N)=C(N)N1` showed an activation fold of 1.
In the case of `CCS(=O)(=O)N1CCC(NC(=O)c2ccco2)CC1`, the activation fold was 1.1.
For `Cc1cc(C)c(-c2csc(NC(=O)C3=NN(c4ccccc4)C(=O)CC3)n2)c(C)c1`, the activation fold was 0.9.
`COc1ccc(N/C=C\C(=O)c2ccc(Br)cc2)cc1OC` showed an activation fold of 1.1.
Molecule `CC(C)N1CC(O)=C(c2nc3ccccc3[nH]2)C1=N` has an activation fold of 1.4.
In the case of `CCOC(=O)/C(N=Nc1sc(C(=O)OCC)c(C)c1C(=O)OCC)=C(\C)O`, the activation fold was 1.
`Cc1cc2oc(=O)cc(CN3CCN(Cc4ccccc4)CC3)c2cc1Cl` showed an activation fold of 1.
`CCc1cc2c(=O)[nH]c(-c3ccccn3)nc2s1` showed an activation fold of 1.8.
Molecule `COC(=O)c1ccc(N=Cc2c(C(F)(F)F)[nH][nH]c2=O)cc1` has an activation fold of 0.8.
Molecule `Cn1c(=O)c2c(nc(N/N=C3\CCCc4ccccc43)n2Cc2ccc(F)cc2)n(C)c1=O` has an activation fold of 2.2.
Molecule `Cc1cc([N+](=O)[O-])nn1CC(=O)Nc1cc(F)ccc1F` has an activation fold of 1.
`COc1ccc(OC)c(-c2c3cc(O)c(=O)cc-3oc3cc(O)c(O)cc23)c1` was tested, and the activation fold was 3.9 (active).
`CC(=O)OCCCN1C(=O)c2ccc(Br)cc2C1=O` was tested, and the activation fold was 1.
Molecule `COC(=O)Nc1nnc(CCc2ccccc2)s1` has an activation fold of 0.9.
With `CCCCOC(=O)c1ccc(NC(=O)CSCc2n[nH]c(=O)[nH]2)cc1` the activation fold was 1.4.
With `O=c1[nH]c(NCCO)nc2c1C1(CCCCC1)Cc1ccccc1-2` the activation fold was 1.
`CCCCN1CNC(=S)N(Cc2ccccc2)C1` was tested, and the activation fold was 0.9.
`Clc1ccc(SCCn2ccnc2)cc1` gave an activation fold of 1.1.
For `Cn1nc(CC(=O)NC2CCCCC2)c2ccccc2c1=O`, the activation fold was 1.1.
`COc1cc(NC(=O)CN2CCCCC2)c(C)cc1[N+](=O)[O-]` showed an activation fold of 1.1.
Work on `CCCCNC(=O)CCC(=O)NNc1nc2ccccc2c2nc(-c3ccccc3)nn12` yielded an activation fold of 1.6.
Molecule `CC(=O)c1sc(NC(=O)C(C)(C)C)nc1C` has an activation fold of 1.1.
Work on `O=C(CSc1nnc(C2COc3ccccc3O2)o1)Nc1nccs1` (stereo not given) yielded an activation fold of 1.2.
Work on `O=C(CCN1C(=O)/C(=C/c2ccccc2)SC1=S)NNC(=O)c1cccnc1` yielded an activation fold of 1.6.
Work on `COc1ccc(Cl)cc1NC(=O)CN1CCC(n2nnc3cc(F)ccc32)CC1` yielded an activation fold of 1.5.
`Cc1c2cc(O)c(=O)cc-2oc2cc(O)c(O)cc12` gave an activation fold of 0.4.
For `O=C(Nc1ccccc1-c1ccccc1)NC1CC2CCCC(C1)N2Cc1ccc(F)cc1` (stereo not given), the activation fold was 2.7.
Work on `O=C(O[C@@H]1OC2COC(=O)c3cc(O)c(O)c(O)c3-c3c(cc(O)c(O)c3O)C(=O)O[C@@H]([C@H]1O)[C@@H]2O)c1cc(O)c(O)c(O)c1` yielded an activation fold of 1.3.
`CC(/C=N/NC(=O)Cc1cccs1)=C\c1ccccc1` gave an activation fold of 1.
Work on `C=CCNC(=S)NNC(=O)C(CCC(C)C)CC(C)(C)O` (stereo not given) yielded an activation fold of 1.1.
`CSC1=C(C#N)C2(CCCC2)C(C#N)=C(N)N1` showed an activation fold of 1.1.
Molecule `O=c1cc(N2CCc3ccccc3C2)[nH]c(=O)n1Cc1ccc(F)cc1` has an activation fold of 1.
`O=[N+]([O-])c1ccccc1-c1cc(-c2ccccc2O)n[nH]1` gave an activation fold of 2.1.
`CCCC(Oc1ccc(Br)cc1)c1nc2c3cc(OC)c(OC)cc3nc(=S)n2[nH]1` (stereo not given) gave an activation fold of 1.2.
`O=C(Nc1cccc2ccccc12)c1ccc([N+](=O)[O-])s1` was tested, and the activation fold was 1.
In the case of `Cc1cc(N2CCCCC2)nc(NCc2ccccc2)n1`, the activation fold was 1.
Work on `CNC(=O)N(O)C1N(C)C(=O)N(Cc2ccccc2)C1(C)C` (stereo not given) yielded an activation fold of 1.1.
With `O=C(CSc1nnc(-c2ccccc2)n1-c1ccc(Cl)cc1)N/N=C/c1ccco1` the activation fold was 1.
`O=C(NNC(=O)C(c1ccccc1)c1ccccc1)c1ccccn1` showed an activation fold of 1.5.
`CC(C)OC(=O)C1C2C=CC3(CN(C(C)c4ccc(Br)cc4)C(=O)C13)O2` (stereo not given) was tested, and the activation fold was 1.1.
`Cc1nc(N2CCN(C(c3ccccc3)c3ccccc3)CC2)nc2c1C(=O)CCC2` showed an activation fold of 1.1.
`Cn1cc(Cl)c(C(=O)NC2CCCCCC2)n1` showed an activation fold of 1.2.
Work on `COc1ccccc1NC(=S)NNC(=O)c1nn(C)c(C)c1Cl` yielded an activation fold of 1.2.
`CCOc1ccc(-n2cc(-c3ccccc3)c3c(N4CCOCC4)ncnc32)cc1` was tested, and the activation fold was 1.1.
`CN1CCN(C(c2ccccn2)c2cc(Cl)c3cccnc3c2O)CC1` (stereo not given) gave an activation fold of 2.5.
`CCOC(=O)c1ccc(NCc2ccc3c(c2)OCO3)cc1` showed an activation fold of 1.
`COc1ccc(/C=C2/SC(=O)N(CC(=O)NCCC(C)C)C2=O)cc1OC` gave an activation fold of 1.1.
Work on `Cc1c(C(=O)Oc2cc(N)n(S(C)(=O)=O)n2)cccc1[N+](=O)[O-]` yielded an activation fold of 1.
`C/C(=N\NC(=O)c1ccc(Cn2cc([N+](=O)[O-])cn2)o1)c1cccc(NC(=O)C(C)C)c1` gave an activation fold of 1.1.
`O=C(CCC(=O)NNc1nc2ccccc2c2nc(-c3ccccc3)nn12)NCCCN1CCCC1=O` gave an activation fold of 1.1.
`CCCCCCCC(=O)NNC(=O)c1ccc(F)cc1` showed an activation fold of 2.1.
`CC(C)CC(CC(C)C)=NNC(=O)c1ccc2c(c1)OCO2` showed an activation fold of 1.1.
Molecule `Cc1nc(Nc2nc(CSc3nc4ccccc4[nH]3)cc(=O)[nH]2)nc2ccccc12` has an activation fold of 2.5.
Molecule `Cc1ccc(NC(=O)NC2(C(=O)NCc3ccccc3)CCCCC2)cc1` has an activation fold of 1.1.
`Cn1c(C(=O)NCC2CCCO2)cc2c(=O)n(C)c3ccccc3c21` (stereo not given) showed an activation fold of 1.1.
For `COC(=O)c1ccc(/C=C2\N=C(SC)SC2=O)cc1`, the activation fold was 1.1.
Molecule `CC(C)CCC(C(=O)O)C(C)CC(=O)NNC(=O)c1ccco1` (stereo not given) has an activation fold of 1.1.
`O=C(O)/C=C/C(=O)N1CCN(S(=O)(=O)c2cccc(C(F)(F)F)c2)CC1` was tested, and the activation fold was 1.1.
For `N#Cc1c(SCC(=O)O)nc(-c2ccccc2)c2c1CCCC2`, the activation fold was 1.
`O=C(CSc1nnc(-c2ccncc2)n1Cc1ccccc1)NCCc1ccccc1` showed an activation fold of 1.2.
Work on `O=C(OCc1cc2ccccc2[nH]c1=O)C1CCCO1` (stereo not given) yielded an activation fold of 1.1.
`CC1CCCN(c2nc3ccccc3nc2C(C#N)C(=O)OC2CCCCC2)C1` (stereo not given) gave an activation fold of 1.
For `COc1ccc2nc(Nc3nc(CSc4nc5ccccc5[nH]4)cc(=O)[nH]3)nc(C)c2c1`, the activation fold was 2.4.
`O=C1N(CCCCN2C(=O)C3(OCCO3)c3ccccc32)c2ccccc2C12OCCO2` gave an activation fold of 1.2.
`CCNC(=S)NC1CC2CCC(C1)N2Cc1ccccc1` (stereo not given) was tested, and the activation fold was 1.
For `CC(C)CNC(=O)C(=O)NNC(=O)c1ccco1`, the activation fold was 1.1.
`CCCc1cc(C(=O)NNC(=S)NCC)c2ccccc2n1` was tested, and the activation fold was 1.1.
`Cc1cc(C)c(NC(=O)CN2CCN(C)CC2)c(C)c1` was tested, and the activation fold was 1.2.
With `CC(C)c1[nH]nc2c1C1(CCN(Cc3ccccc3)CC1)C(C#N)=C(N)O2` the activation fold was 0.9.
`O=C(NC1CCCCC1)C1CCN(C(=O)c2ccc(-c3ccccc3)cc2)CC1` showed an activation fold of 1.1.
In the case of `CCOc1ccccc1NC(=O)NC1CC2CCCC(C1)N2Cc1nnnn1CCc1ccccc1` (stereo not given), the activation fold was 1.4.
`Cc1ccc(O)c(-c2cc(-c3ccccc3[N+](=O)[O-])[nH]n2)c1` showed an activation fold of 2.3.
`CC(C)=CCSc1nnc([C@@H](NC(=O)OC(C)(C)C)C(C)C)o1` showed an activation fold of 1.1.
In the case of `C/C(=N\Nc1ccc(C(=O)O)cc1)c1nc2ccccc2n1C`, the activation fold was 0.9.
With `CCN1/C(=C/C=C/C=C/c2sc3ccccc3[n+]2CC)Sc2ccccc21` the activation fold was 53.2 (active).
`O=c1cc(NCc2ccc3c(c2)OCO3)[nH]c(=O)n1-c1ccc(Cl)cc1` was tested, and the activation fold was 1.1.
`Cc1ccc(C)c(NC(=O)CS(=O)(=O)c2c[nH]c3ccccc23)c1` showed an activation fold of 1.
With `CCOC(=O)CSc1nc2c(sc3ccc([N+](=O)[O-])cc32)c(=O)n1Cc1ccco1` the activation fold was 1.1.
For `CCN(CC)c1ccc(N=Cc2ccc(N(CC)CC)cc2O)cc1`, the activation fold was 6 (active).
`O=C(NNc1ccccn1)C(=O)NNS(=O)(=O)c1ccc(F)cc1` showed an activation fold of 2.7.
Molecule `CCN1/C(=C/C(C)=C/c2sc3ccccc3[n+]2CC)Sc2ccccc21` has an activation fold of 0.4.
`COCCNC(=S)N/N=C(\C)c1ccccc1OC` showed an activation fold of 1.1.
`COC(=O)c1ccc2nc(Nc3nc4ccc(F)cc4s3)sc2c1` was tested, and the activation fold was 1.2.
`COc1ccc(-n2cc(CNCCc3nc(C)cc(C)n3)c(-c3ccccc3Cl)n2)cc1` was tested, and the activation fold was 1.
`COC(=O)c1cc(O)c(O)c(O)c1` was tested, and the activation fold was 1.
Molecule `CC(C)(Oc1ccc(Cl)cc1)C(=O)NCc1ccc(S(N)(=O)=O)cc1` has an activation fold of 1.2.
For `Cc1ccc(-c2csc(NC(=O)CSC3=NCCS3)n2)cc1`, the activation fold was 1.1.
`Cn1ncc2c(NNC(=O)c3ccc(Cl)cc3Cl)ncnc21` gave an activation fold of 2.4.
Molecule `CC(=O)c1ccc(NC(=O)COc2ccc3c(c2)OCO3)cc1` has an activation fold of 1.1.
`CC(C)(C)c1ccc(C(=O)NNC(=O)c2ccc(Cl)cc2)cc1` showed an activation fold of 1.9.
Work on `O=C(NCCCN1CCCC1=O)c1ccc(OCc2ccccc2)cc1` yielded an activation fold of 1.1.
Molecule `CCC(=O)Nc1ccc(/C(C)=N\NC(=O)c2ccc(C)s2)cc1` has an activation fold of 1.
Work on `OCCCN1c2ccccc2Nc2nnc(-c3ccccc3)cc21` yielded an activation fold of 1.5.
`Cc1coc(C)c1C(=O)CC1(O)C(=O)N(CCc2ccccc2)c2ccccc21` (stereo not given) gave an activation fold of 1.1.
In the case of `COc1ccc(C)cc1-n1[nH]nnc1=S`, the activation fold was 1.
`C=CCNC(=O)c1cc(-c2ccc(Br)cc2)on1` was tested, and the activation fold was 1.2.
`COc1cccc(/C=N/NC(=O)c2[nH]c(C)c(C(=O)N/N=C/c3cccc(OC)c3)c2C)c1` was tested, and the activation fold was 1.2.
For `Oc1c(C(c2ccc(Cl)cc2)N2CCCC2)cc(Cl)c2cccnc12` (stereo not given), the activation fold was 1.2.
Work on `COCCCNC(=O)CCC(=O)NNc1nc2ccccc2c2nc(-c3ccccc3)nn12` yielded an activation fold of 2.3.
`C=CCN1C(=O)C(C)(C)Nc2ccccc21` showed an activation fold of 1.1.
`CCn1cc(S(=O)(=O)CC(=O)Nc2ccc3c(c2)OCCO3)c2ccccc21` was tested, and the activation fold was 1.1.
`Cc1ccc(Nc2nc(N)nc(CN3CCN(C(=O)c4ccco4)CC3)n2)cc1Cl` was tested, and the activation fold was 1.
With `Cc1ccc(CNC(=O)C2(NC(=O)Nc3ccc(C)cc3)CCCCC2)cc1` the activation fold was 1.2.
Work on `C=CCN1C(=O)C2(NC(=O)c3ccccc3N2)c2ccccc21` (stereo not given) yielded an activation fold of 1.1.
`COC(=O)c1sccc1NC(=O)Cn1nnc(-c2ccc(C)cc2)n1` gave an activation fold of 1.
`c1ccc2c(c1)Nc1nccnc1S2` was tested, and the activation fold was 1.
